The source of these data is PubChem BioAssay (Tox21).

A short description of experiment [1]: qHTS assay to identify small molecule agonists of H2AX (AID 1224845; active = well fitted activation curve with a large enough effect in the signal ratio in the repeat runs, not every such curve was filed as active; the % refers to the signal ratio; also: potency is read from the fitted curve at half-maximal effect). Put shortly:
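Phospho-H2AX Ser139 measured by HTRF (ex 320 nm; em 665 and 620 nm) after 24 hr antibody incubation. Compounds, 15 concentrations, 0.76% DMSO, were applied to CHO-K1 cells for 3hr at 37C before lysis.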

Experiment [2] is described as follows: qHTS assay to identify small molecule agonists of the hypoxia (HIF-1) signaling pathway (AID 1224846; active = well fitted activation curve with a large enough effect in the signal ratio in the repeat runs, not every such curve was filed as active; the % refers to the signal ratio). Put shortly:
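Compounds added to ME-180 cells carrying hypoxia-response-element beta-lactamase reporter (0.5% dialyzed FBS, 5 h preplating), 17 h at 37C; agonist activity detected by CCF4-AM B/G FRET read-out.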

Experiment [3] is described as follows: qHTS assay to identify small molecule agonists of H2AX - cell viability counter screen (AID 1224847; calls by dose curve; also: nearly all actives have a fitted effect of over 30% in size; also: potency is read from the fitted curve at half-maximal effect). Put shortly:
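CHO-K1 wt, 1000 cells/well, o/n 37C; cpds 15 conc, 3 h 37C, 0.76% DMSO; CellTiter-Glo, 30 min RT, luminescence.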

Experiment [4] can be described thus: qHTS RealTime-Glo MT Cell Viability Assay in HepG2 cells - 24 hour (AID 1224867). Also: nearly all actives have a fitted effect of over 50% in size. The method, boiled down: (§1)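 HepG2 cells (600/well) were dispensed with RealTime-Glo reagents, incubated 5 h at 37 °C, then treated with compounds in DMSO for up to 40 h. Nonlytic NanoLuc luminescence reflecting viable cells was read at each stated time point.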
Experiment [5] in a line: qHTS RealTime-Glo MT Cell Viability Assay in HEK293 cells - 32 hour (AID 1224868). Also: nearly all actives have a fitted effect of over 50% in size. Also: potency is read from the fitted curve at half-maximal effect. Put shortly: (§2)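 HEK293 cells seeded with NanoLuc/prosubstrate reagent, rested 5 h at 37 C, then dosed and kept at 37 C up to 40 h. Nonlytic real-time luminescence from viable cells read at 0, 8, 16, 24, 32 and 40 h.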
A short description of experiment [6]: A CellTox Green Cytotoxicity Assay to monitor cytotoxicity in HEK293 cells - 0 hour (AID 1224869). Also: nearly all actives have a fitted effect of over 50% in size. Put shortly:
(§3)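 Fluorescence from a DNA-binding dye excluded by viable cells was measured repeatedly in the same HEK293 wells (600 cells/well) during continuous compound exposure at 37 C. Each assay gives one read point: 0, 8, 16, 24, 32 or 40 h.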

The nature of experiment [7]: A CellTox Green Cytotoxicity Assay to monitor cytotoxicity in HEK293 cells - 40 hour (AID 1224871). Also: nearly all actives have a fitted effect of over 45% in size. Put shortly: as §3
A short description of experiment [8]: qHTS RealTime-Glo MT Cell Viability Assay in HEK293 cells - 16 hour (AID 1224872). Also: nearly all actives have a fitted effect of over 50% in size. Also: potency is read from the fitted curve at half-maximal effect. Put shortly:
as §2

Experiment [9] can be described thus: qHTS RealTime-Glo MT Cell Viability Assay in HepG2 cells - 8 hour (AID 1224873). Also: nearly all actives have a fitted effect of over 55% in size. The method, boiled down: (§4)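 Real-time viability: cells seeded at 600 per well together with NanoLuc and cell-permeant prosubstrate, compounds added after 5 h incubation. Luminescence tracked at 0, 8, 16, 24, 32 and 40 h of exposure.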
Experiment [10] in a line: qHTS RealTime-Glo MT Cell Viability Assay in HEK293 cells - 40 hour (AID 1224874). Also: nearly all actives have a fitted effect of over 50% in size. Also: potency is read from the fitted curve at half-maximal effect. Conditions: RealTime-Glo luminescence; max response: active compounds read low. The method, boiled down:
(§5)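 Luminescence, which tracks viable cell number through reduction of the prosubstrate to a NanoLuc substrate, was read over continuous 37 C culture. Cells (600/well) were premixed with reagent and rested 5 h before 23 nL of compound in DMSO was pinned.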

Experiment [11] is described as follows: A CellTox Green Cytotoxicity Assay to monitor cytotoxicity in HEK293 cells - 24 hour (AID 1224875). Also: nearly all actives have a fitted effect of over 45% in size. Put shortly:
as §3

Experiment [12] can be described thus: A CellTox Green Cytotoxicity Assay to monitor cytotoxicity in HepG2 cells - 16 hour (AID 1224876). Also: nearly all actives have a fitted effect of over 45% in size. The method, boiled down: (§6)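 Real-time cytotoxicity: fluorescence of a cell-impermeant cyanine dye binding DNA of dead HepG2 cells, measured repeatedly (0–40 h) during compound exposure at 37 C. Cells seeded 600/well with reagent, dosed after 5 h.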
A short description of experiment [13]: A CellTox Green Cytotoxicity Assay to monitor cytotoxicity in HepG2 cells - 24 hour (AID 1224878). Also: nearly all actives have a fitted effect of over 45% in size. The method, boiled down:
as §6

Experiment [14] in a line: A CellTox Green Cytotoxicity Assay to monitor cytotoxicity in HepG2 cells - 40 hour (AID 1224879). Also: nearly all actives have a fitted effect of over 40% in size. The method, boiled down: as §6
Experiment [15] in a line: qHTS RealTime-Glo MT Cell Viability Assay in HEK293 cells - 0 hour (AID 1224880). The method, boiled down: as §5
Experiment [16] can be described thus: qHTS RealTime-Glo MT Cell Viability Assay in HepG2 cells - 40 hour (AID 1224870). Also: nearly all actives have a fitted effect of over 50% in size. Put shortly: as §4
The nature of experiment [17]: qHTS RealTime-Glo MT Cell Viability Assay in HepG2 cells - 32 hour (AID 1224877). Also: nearly all actives have a fitted effect of over 55% in size. Put shortly:
as §1

Experiment [18] is described as follows: qHTS assay to identify small molecule antagonists of the estrogen related receptor (ERR) signaling pathway from Tox21 library (AID 1224848). Also: nearly all actives have a fitted effect of over 50% in size. Also: potency is read from the fitted curve at half-maximal effect. Put shortly: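 ERR cell line, 2,000 cells/well. 6 h settle, then compound (DMSO) added; 18 h at 37 C; ONE-Glo luminescence after 30 min RT.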
A short description of experiment [19]: qHTS assay to identify small molecule agonists of the estrogen related receptor (ERR) signaling pathway from Tox21 library (AID 1224849; calls by dose curve; also: nearly all actives have a fitted effect of over 15% in size). Conditions: ERR reporter cell line, ONE-Glo luciferase, 18 h; at 92.4 µM (top of the series) unless noted. Put shortly:
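Luminescent agonist read-out (One-Glo, 30-minute room-temperature incubation) following 18-hour compound treatment at 37 C of the ERR cell line, which had been plated 6 hours before dosing.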

Unmarked numbers belong to inactive results. Inconclusive results are not listed. Active and inactive are the calls of the source. Unless noted, calls follow the shape of the dose curve; as a rule, active = well fitted curve in the direction sought with a large enough effect in the repeat runs; inconclusive = weak or mixed curves; inactive = no such curve, though single readings can be large; an effect the other way counts as inactive or inconclusive.
% is scaled to controls: 0 for no effect and ±100 for the full control effect.

In the case of `CCC(=O)OC`, the Potency result in experiment [1], in experiment [3], in experiment [4], in experiment [5], in experiment [6] and in experiment [7] was “inactive” in each case. The Potency entry in [8], in [9], in experiment [11], in experiment [12], in experiment [13] and in [14] was “inactive” throughout. The Potency result in [15] was “inactive”. In addition, the result in experiment [2] was inactive. The max response in experiment [10] was 4.28%.
With `Nc1cccc2c1CN(C1CCC(=O)NC1=O)C2=O` (centres undefined), the Potency entry in experiment [1], in experiment [3], in [4], in experiment [5], in experiment [6] and in experiment [16] was “inactive” throughout. Besides, the Potency result in [7], in experiment [8], in [9], in experiment [11], in [12] and in [17] was “inactive” throughout. Further, the Potency result in experiment [13], in experiment [14] and in experiment [15] was “inactive” in each case. In addition, the max response in experiment [10] is 2.81%.
Take `Nc1nnc(-c2ccc([N+](=O)[O-])o2)o1`: the Potency entry in experiment [1], in experiment [3], in [5], in [6], in experiment [7] and in experiment [8] was “inactive” throughout. The Potency entry in experiment [9], in [11], in experiment [12], in experiment [13] and in experiment [15] was “inactive” each time. Further, the molecule was called inactive in [2]. Further, the max response in [10] is -27%.
In the case of `COc1ccccc1NC(=O)c1cc2ccccc2cc1O`, the Potency entry in [1], in experiment [6], in experiment [7], in [11], in experiment [12] and in experiment [13] was “inactive” throughout. For the same molecule, the Potency result in [15] was “inactive”. Also, the Potency is 89.8 µM (active) in experiment [3]; 19.3 µM (active) in [18]; 34.7 µM (active) in experiment [5]; 24.5 µM (active) in experiment [8]; 34.7 µM (active) in experiment [10]. Further, the activity change, positive = activation in experiment [19] was -49.7%.
On to `c1ccc2sc(SN(C3CCCCC3)C3CCCCC3)nc2c1`, for which the Potency result in [1], in experiment [3], in experiment [4], in experiment [5], in experiment [6] and in experiment [16] was “inactive” each time. Moreover, the Potency entry in experiment [7], in [8], in experiment [9], in [11], in experiment [12] and in experiment [17] was “inactive” each time. Further, the Potency entry in [13], in experiment [14] and in experiment [15] was “inactive” in each case. Besides, the molecule was called inactive in [2]. Moreover, the max response in experiment [10] is 3.85%.
For `Cc1ccc(CO)cc1`, the Potency entry in experiment [1], in [3], in [4], in experiment [5], in [6] and in experiment [16] was “inactive” in each case. Further, the Potency result in experiment [7], in [8], in [9], in [11], in experiment [17] and in experiment [13] was “inactive” in each case. In addition, the Potency entry in [14] and in experiment [15] was “inactive” throughout. Also, the call in experiment [2] was inactive. For the same molecule, the max response in [10] was 18.5%.
`CCC1CO1` (centres undefined): the Potency entry in experiment [1], in experiment [3], in experiment [4], in experiment [5], in [6] and in experiment [16] was “inactive” throughout. Also, the Potency entry in [7], in experiment [8], in [9], in experiment [11], in experiment [12] and in [17] was “inactive” throughout. Also, the Potency result in [13], in [14] and in experiment [15] was “inactive” each time. In experiment [2], the molecule was called inactive. Moreover, the max response in experiment [10] was 4.39%.
Regarding `Cc1ccco1`, the Potency entry in experiment [1], in [3], in experiment [4], in experiment [5], in [6] and in [16] was “inactive” in each case. Also, the Potency entry in experiment [7], in experiment [8], in experiment [9], in experiment [11], in [17] and in [13] was “inactive” throughout. The Potency entry in experiment [14] and in experiment [15] was “inactive” each time. In addition, the call in experiment [2] was inactive. Also, the max response in experiment [10] is 15.4%.
For the molecule `O=Cc1c2ccccc2c(Cl)c2ccccc12`, the Potency entry in [1], in experiment [3], in [4], in experiment [6], in [16] and in [7] was “inactive” in each case. The Potency result in experiment [8], in experiment [9], in experiment [11], in [13], in experiment [14] and in [15] was “inactive” throughout. Besides, in experiment [18], the Potency was 9.45 µM (active). Further, the activity change, positive = activation in [19] was -33.4% [at 42.5 µM].
For the molecule `CCCCCCCC/C=C\CCCCCCCCCCCC(=O)O`, the Potency result in [1], in [3], in experiment [4], in experiment [6], in [7] and in [8] was “inactive” each time. The Potency entry in experiment [9], in experiment [11], in experiment [12], in experiment [17], in [13] and in experiment [14] was “inactive” in each case. Besides, in experiment [15], the Potency entry is “inactive”. The outcome in experiment [2] was inactive.
For the molecule `O=C1Cc2ccccc2N1c1c(Cl)cccc1Cl`, the Potency entry in [1], in experiment [6], in experiment [16], in experiment [9], in experiment [11] and in experiment [12] was “inactive” each time. For the same molecule, the Potency entry in experiment [17] and in experiment [15] was “inactive” in each case. The molecule was classed as inactive in experiment [2]. The Potency in [18] is 48.6 µM (active); in experiment [10], 21.9 µM (active). The activity change, positive = activation in experiment [19] was -43.8%.
Take `Cc1cc(O)c(C)c(C)c1O`: the Potency result in experiment [1], in experiment [3], in [18], in experiment [4], in experiment [6] and in [9] was “inactive” in each case. The Potency entry in experiment [12], in experiment [17], in experiment [13], in [14] and in experiment [15] was “inactive” throughout. For the same molecule, the call in experiment [2] was inactive. Also, in experiment [19], the activity change, positive = activation was 2.57% [at 42.5 µM].
As to `O=C1c2ccccc2C(=O)C1(O)O`, the Potency in [1] is 50.8 µM (active). Also, the outcome in experiment [2] was inactive. Also, the activity change, positive = activation in [19] was -26.5%. Further, the Potency result in experiment [4], in experiment [5], in experiment [6], in [16], in [7] and in [8] was “inactive” in each case. Also, the Potency entry in experiment [9], in experiment [11], in experiment [12], in [13] and in experiment [15] was “inactive” in each case. Also, the max response in [10] was -22.4%.
In the case of `CC(=O)c1ccc([N+](=O)[O-])cc1`, the Potency entry in [1], in experiment [3], in experiment [18], in experiment [4], in experiment [5] and in experiment [6] was “inactive” each time. Also, the Potency entry in experiment [16], in [7], in experiment [8], in experiment [9], in experiment [11] and in [17] was “inactive” in each case. Also, the Potency entry in experiment [13], in [14] and in experiment [15] was “inactive” each time. For the same molecule, the molecule was classed as inactive in [2]. For the same molecule, in experiment [19], the activity change, positive = activation is 1.22%. Besides, in experiment [10], the max response is 11.2%.
